# The antibiotic and cytotoxicity screens of Wong et al. (2023)
# The whole screen tested about 39,000 compounds, of which about 1,500 (3.8%) were called active. Many of the other results were omitted from the sample, so actives are more common in it than they were.
# Tested on: HSkMC (human skeletal muscle cells)
# Test: cytotoxicity call (relative viability < 0.9)
# Conditions: 10 µM
row,Structure (SMILES),cytotoxicity call
1,COCC#Cc1ccc2c(c1)O[C@H](CN(C)S(=O)(=O)c1ccc(F)cc1)[C@@H](C)CN([C@H](C)CO)S2(=O)=O,inactive
2,Cc1noc(C)c1NC(=O)Nc1ccc2c(c1)C(=O)N([C@@H](C)CO)C[C@H](C)[C@H](CN(C)Cc1ccc(C(=O)O)cc1)OCCCC[C@@H](C)O2,inactive
3,COC[C@@H]1CN(C(=O)[C@H]2CCCN2C)N1,inactive
4,C[C@@H]1CN([C@@H](C)CO)C(=O)c2cc(NS(=O)(=O)c3cccs3)ccc2O[C@@H](C)CCCCO[C@@H]1CN(C)Cc1ccc2c(c1)OCO2,inactive
5,CC(C)NC(=O)Nc1ccc2c(c1)C(=O)N([C@@H](C)CO)C[C@@H](C)[C@@H](CN(C)C(=O)NC1CCCCC1)O2,inactive
6,C[C@@H]1CN([C@H](C)CO)C(=O)c2cc(NC(=O)Nc3ccccc3)ccc2O[C@H]1CN(C)S(=O)(=O)c1cn(C)cn1,inactive
7,Cc1noc(C)c1NC(=O)Nc1ccc2c(c1)C(=O)N([C@@H](C)CO)C[C@@H](C)[C@@H](CN(C)Cc1ccc(Oc3ccccc3)cc1)O2,inactive
8,O=C(c1ccccc1O)N1CCOCC1,inactive
9,C[C@@H]1CN([C@@H](C)CO)C(=O)c2cc(NC(=O)Cc3cn(C)c4ccccc34)ccc2O[C@H]1CN(C)Cc1ccc(C(=O)Nc2ccccc2N)cc1,inactive
10,COc1ccc(NC(=O)Nc2cccc3c2O[C@H](CN(C)Cc2ccc(Oc4ccccc4)cc2)[C@@H](C)CN([C@@H](C)CO)C3=O)cc1,active
11,C[C@@H]1CCCCO[C@@H](CN(C)Cc2ccc3c(c2)OCO3)[C@@H](C)CN([C@@H](C)CO)C(=O)c2cc(NC(=O)Nc3ccc(C(F)(F)F)cc3)ccc2O1,active
12,C[C@@H]1CCCCO[C@H](CN(C)S(=O)(=O)c2cn(C)cn2)[C@@H](C)CN([C@@H](C)CO)C(=O)c2cc(NC(=O)Nc3cccc4ccccc34)ccc2O1,inactive
13,C[C@H]1CN([C@@H](C)CO)C(=O)c2cc(NS(=O)(=O)c3ccc(Cl)cc3)ccc2O[C@H]1CN(C)Cc1ccc(-c2ccccc2)cc1,inactive
14,Cc1noc(C)c1NC(=O)Nc1ccc2c(c1)C(=O)N([C@@H](C)CO)C[C@H](C)[C@@H](CN(C)C(=O)c1ccccc1)OCCCC[C@@H](C)O2,inactive
15,C[C@H](CO)N1C[C@H](C)[C@H](CN(C)Cc2cccc(C(F)(F)F)c2)Oc2ncc(-c3ccccc3)cc2C1=O,inactive
16,CC(=O)N1CCN(C(=O)Cc2ccc(S(C)(=O)=O)cc2)C[C@@H](O)C1,inactive
17,COc1ccc(CN(C)C[C@@H]2OCCCC[C@H](C)Oc3ccc(NC(=O)CCC(F)(F)F)cc3C(=O)N([C@@H](C)CO)C[C@H]2C)cc1,inactive

row,Structure (SMILES),cytotoxicity call
1,C[C@H]1CN([C@@H](C)CO)C(=O)c2cc(NC(=O)C3CCCCC3)ccc2O[C@@H]1CN(C)Cc1ccc(Cl)c(Cl)c1,inactive
2,COc1ccc(NC(=O)Nc2ccc3c(c2)C(=O)N([C@H](C)CO)C[C@@H](C)[C@H](CN(C)Cc2ccc(C(F)(F)F)cc2)OCCCC[C@H](C)O3)cc1,inactive
3,Nc1nc(F)nc2c1ncn2[C@@H]1O[C@H](COP(=O)(O)O)[C@@H](O)[C@@H]1O,inactive
4,Cc1noc(C)c1S(=O)(=O)Nc1ccc2c(c1)C(=O)N([C@H](C)CO)C[C@H](C)[C@@H](CN(C)S(C)(=O)=O)OCCCC[C@H](C)O2,inactive
5,Cc1noc(C)c1S(=O)(=O)Nc1ccc2c(c1)C(=O)N([C@H](C)CO)C[C@H](C)[C@H](CN(C)C(=O)Nc1ccc(C(F)(F)F)cc1)OCCCC[C@H](C)O2,active
6,COc1ccc(NC(=O)N(C)C[C@H]2OCCCC[C@H](C)Oc3ccc(NC(=O)Nc4ccc5c(c4)OCO5)cc3C(=O)N([C@@H](C)CO)C[C@@H]2C)cc1,inactive
7,C[C@H]1CN([C@@H](C)CO)S(=O)(=O)c2ccc(-c3cncnc3)cc2O[C@@H]1CN(C)C(=O)C1CCCCC1,inactive
8,C[C@@H]1CN([C@@H](C)CO)C(=O)c2cc(NC(=O)Nc3ccc(C(F)(F)F)cc3)ccc2O[C@@H]1CN(C)Cc1ccc(Cl)c(Cl)c1,active
9,C[C@@H]1CN([C@H](C)CO)S(=O)(=O)c2ccc(C3=CCCC3)cc2O[C@H]1CN(C)C(=O)c1cnccn1,inactive
10,C[C@H]1CN([C@@H](C)CO)C(=O)c2cc(NS(=O)(=O)c3ccccc3)ccc2O[C@H]1CN(C)Cc1ccc(Oc2ccccc2)cc1,inactive
11,C[C@@H]1CN([C@H](C)CO)C(=O)c2cc(NC(=O)CCCCCC(=O)Nc3ccccc3N)ccc2O[C@H]1CN(C)Cc1ccc(-c2ccccc2)cc1,active
12,CCCc1nc2c(C)cc(-c3nc4ccccc4n3C)cc2n1Cc1ccc(-c2ccccc2C(=O)O)cc1,inactive
13,COc1ccc2c3c([nH]c2c1)[C@H](CO)N(C[C@]13CN(Cc2cc(on2)-c2ccccc2)C1)C(=O)Nc1ccc(cc1)F,active
14,CCCC(=O)N1CC[C@]2(CC1)CN([C@H](CO)c1c2c2ccc(cc2n1C)OC)C(=O)CN1CCOCC1,inactive
15,Cc1noc(C)c1S(=O)(=O)Nc1ccc2c(c1)C(=O)N([C@@H](C)CO)C[C@H](C)[C@@H](CN(C)Cc1ccc(Oc3ccccc3)cc1)O2,inactive
16,CO[C@H](CN(C)S(=O)(=O)c1cccc(Cl)c1)[C@H](C)CN([C@H](C)CO)S(=O)(=O)c1ccc(Cl)cc1,inactive
